GLP-1R agonist – agonists of human GLP-1 receptor | 380,000 compounds, 0.007% hits | HEK293 GLP-1R CRE-luciferase, luminescence, 4-6 h; cells express a hypersensitive GLP-1R form | Potency, µM (titrated, usually from 45.6 µM), hits mostly activators | AID 624172
Target sequence (P43220 whole entry, looked up): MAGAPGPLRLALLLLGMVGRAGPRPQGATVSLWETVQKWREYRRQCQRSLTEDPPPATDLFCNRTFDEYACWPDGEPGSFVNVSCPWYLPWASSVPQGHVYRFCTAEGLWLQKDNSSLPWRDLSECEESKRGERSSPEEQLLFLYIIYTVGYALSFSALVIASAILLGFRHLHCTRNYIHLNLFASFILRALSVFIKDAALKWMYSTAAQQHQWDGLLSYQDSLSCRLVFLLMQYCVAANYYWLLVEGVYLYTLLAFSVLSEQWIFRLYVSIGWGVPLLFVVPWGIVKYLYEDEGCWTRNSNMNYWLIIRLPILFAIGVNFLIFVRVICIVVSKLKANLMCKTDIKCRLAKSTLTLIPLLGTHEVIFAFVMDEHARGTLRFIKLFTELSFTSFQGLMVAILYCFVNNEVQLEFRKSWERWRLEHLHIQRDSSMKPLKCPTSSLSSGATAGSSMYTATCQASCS
GLP1R inv ag – GLP-1 receptor (human) inverse agonism. P43220. 410,000 compounds, 1.6% hits. Potency, µM (series often up to 38.3 µM), usual class: inhibitors. HEK293 GLP-1R CRE-luciferase, luminescence, 24 h; GLP-1R form is constitutively active; note: nearly all actives have a fitted effect of over 55% in size
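Stable HEK293 clone (constitutively active GLP-1R + cAMP-response luciferase); 200 cells/uL plated, 12 h pre-culture, compound 24 hr, 37 deg C/5% CO2; detection reagent 12 min RT; luminescence.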
TRPML1 blocker – inhibitors of human TRPML1 channel | Q9GZU1 | TRPML1-inducible cells, Ca2+ dye fluorescence, FDSS; stronger effect = lower value; inhibition of EC80 agonist-evoked calcium signal | activity change, negative = inhibition, % (concentration not given with the values) | 390,000 compounds, 0.02% hits | AID 624415; in the data active = activity change below about -50%; inconclusive = between about -30% and that limit;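 note: stimulus is agonist 54-4 at its EC80 concentration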
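TRPML1-DL cells, Tet-induced overnight (~16 h, 37 °C) at 1,500 cells/well, were loaded with Ca8 no-wash dye plus quencher for 45-90 min at room temperature. Compounds were pinned during FDSS kinetic reading; agonist 54-4 at EC80 (4 uM final) then added.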
GLP1R cytotox – cytotoxicity counter-screen for GLP-1 receptor inverse agonists; AID 624418; HEK293 cAMP-luciferase reporter cells, luminescence, 24 h; 410,000 compounds, 0.13% hits; Potency, µM (series often up to 38.3 µM), usual class: inhibitors;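 note: loss of luciferase light is scored as toxicity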
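Quantitative HTS format, 1536 wells, 200 cells/uL seeded. Compounds: 23 nL, 24 h, 37 °C. Detection: luciferase reagent, luminescence at 12 min RT; decreased signal taken as cytotoxic.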
TRPML1 ag – human mucolipin-1 channel agonism. Q9GZU1. TRPML1-expressing cells, Ca2+ dye fluorescence, FDSS. activation, % (test concentration not listed). 410,000 compounds, 0.12% hits; in the data active = activation above about 50%; inconclusive = mostly about 30% to 49%
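TRPML1-DL cells, Tet-induced overnight (~16 h, 37 degrees C), loaded 45-90 min at room temperature with Ca8 no-wash calcium dye plus quencher. FDSS fluorescence: 10 s baseline, compound pin-transfer, 110 s agonist read, then EC80 54-4 (4uM final) and 110 s antagonist read.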
Of the large screens only hits and unclear results are named; the others gave an inactive call. This is a sample that favours compounds with a hit; in the whole collection about 1.8% have one here. Unless noted, calls come from the whole dose curve; as a rule, active = well fitted curve in the direction sought with a large enough effect; inconclusive = small, poorly fitted or top-dose-only effect, or another doubt; inactive = no such curve, though single readings can be large; an effect the other way counts as inactive or inconclusive.

COC(=O)/C=C/c1ccccc1S(=O)(=O)N(Cc1ccccc1)Cc1ccco1	GLP1R inv ag 2.2µM
O=C(c1ccc2c(c1)N(Cc1ccccc1F)C(=O)c1ccccc1S2(=O)=O)N1CCN(c2ccccn2)CC1	none
O=C(Nc1ccc(F)cc1F)c1sccc1SCc1cccc(C(F)(F)F)c1	GLP1R inv ag 10µM
CC1=CC(C)(C)N(C(=O)c2ccccc2)c2ccc(C)cc21	GLP1R inv ag inconclusive
CCOc1ccc(CCNC(=O)c2nn(C)c3c2CSc2ccccc2-3)cc1	GLP1R inv ag 10µM (no result: GLP-1R agonist)
Cc1cccc2sc(N(CCCN(C)C)C(=O)CCc3ccccc3)nc12	GLP1R inv ag 2.8µM, GLP1R cytotox inconclusive
C/C(=N\NC(=S)NCc1ccccc1)c1ccc(Br)cc1	GLP1R inv ag inconclusive, GLP1R cytotox inconclusive
CCOC(=O)c1sc2nc(CC(=O)OC)nc(NCCN3CCOCC3)c2c1C	none
CN(C)S(=O)(=O)c1cccc(NC(=S)NC2CCCCC2)c1	GLP1R inv ag 11.2µM
Cc1ccc2c(C)c(C(=O)N(Cc3ccc(N(C)C)cc3)Cc3ccco3)oc2c1C	none (no result: GLP-1R agonist)
Cc1noc(C)c1COC(=O)c1ccccc1Sc1ccccc1C#N	GLP1R inv ag 8.9µM
COc1ccc(NC(=O)c2cccnc2Nc2ccc(OC)cc2)cc1	GLP1R inv ag 10µM
COc1cccc(C2NC(c3cccc(OC)c3O)C(C)C(=O)C2C)c1O (configuration not stated)	none
CC(=O)c1c(C)[nH]c(C(=O)Nc2ccc(C)c(S(=O)(=O)N(C)C)c2)c1C	none
COc1ccc(-c2[nH]c(-c3ccc(C)cc3)nc2SCC(=O)NC2CCCC2)cc1	GLP1R inv ag 10µM, GLP1R cytotox inconclusive
Cc1ccc(NC(=O)c2cn(-c3ccccc3)nc2-c2ccccc2)cc1	GLP1R inv ag inconclusive (no result: GLP-1R agonist)
CC(=O)c1cccc(NC(=O)c2cc(-c3ccc(Cl)s3)nc3ccccc23)c1	none (no result: GLP-1R agonist)
N=c1c(S(=O)(=O)c2ccccc2)cc2c(=O)n3ccccc3nc2n1C1CCCCC1	GLP1R inv ag 10µM
CCCSc1cc(N2CCOCC2)nc(-c2ccccc2Cl)n1	GLP1R inv ag 10µM
CCOC(=O)/C(=N/Nc1ccccc1)N1CCCc2ccccc21	GLP1R inv ag inconclusive
CCOc1ccc(OCC)c(NC(=O)CCc2c(C)nc3c(c2C)c(=O)n(C)c(=O)n3C)c1	none
Oc1c(CN2CCN(c3ccccn3)CC2)cc(Cl)c2cccnc12	GLP1R inv ag 0.501µM, GLP1R cytotox inconclusive
CN(C)c1ccc(C(C[N+](=O)[O-])c2c(N)n(C)c(=O)n(C)c2=O)c(F)c1C#N (configuration not stated)	GLP1R inv ag inconclusive, GLP1R cytotox inconclusive
CN1C(C(=O)c2ccccc2)=C(NC(=O)c2ccccc2Br)c2ccccc2S1(=O)=O	none (no result: GLP-1R agonist)
CC(C)CNC(=O)c1oc2ccccc2c1COc1ccccc1	GLP1R inv ag 5.01µM
COc1cccc2c1C(=O)/C(=C\c1ccc(N(C)C)cc1)C2	TRPML1 ag 62 (no result: GLP-1R agonist, GLP1R inv ag, TRPML1 blocker, GLP1R cytotox)
Cc1coc2cc3oc(=O)c(CCC(=O)N4CCCCC4)c(C)c3cc12	none (no result: GLP-1R agonist)
Cc1cccc(Cn2cnc3c(cnn3C(C)(C)C)c2=O)c1	none (no result: GLP-1R agonist, GLP1R inv ag, GLP1R cytotox)
CN1CCc2c(sc3c2C(=O)NC(c2cn(Cc4ccccc4)c4ccccc24)N3)C1 (configuration not stated)	GLP1R inv ag 4µM
Fc1ccc(C(c2nnnn2Cc2cccs2)N2CCN(c3ccccc3)CC2)cc1 (configuration not stated)	GLP1R inv ag 7.94µM
Cc1cccc(CSc2ncc(Cl)c(C(=O)Nc3sc4c(c3C#N)CCCC4)n2)c1	none (no result: GLP-1R agonist)
CC(C)CCNC(=O)C1(C)CCN1Cc1ccc2ccccc2c1 (configuration not stated)	GLP1R inv ag 10µM (no result: TRPML1 blocker)
CN(C)c1ccc(/C=C\C=C/c2ccnc3ccccc23)cc1	none (no result: GLP-1R agonist, GLP1R inv ag, TRPML1 blocker, GLP1R cytotox)
CC(C)NC(=O)N1CC(c2ccccc2)C(c2ccc(Cl)cc2)=N1 (configuration not stated)	GLP1R inv ag 4µM (no result: TRPML1 blocker, TRPML1 ag)
Cn1cccc1/C=N\NC(=O)C1COc2ccccc2O1 (configuration not stated)	TRPML1 ag 85
O=C(NCCc1ccc(F)cc1)C(=O)NCC(c1cccs1)S(=O)(=O)c1ccc(F)cc1 (configuration not stated)	GLP1R inv ag inconclusive (no result: GLP-1R agonist)

Screening data: PubChem BioAssay, National Center for Advancing Translational Sciences (NCATS)
